Consider 91 compounds from PubChem BioAssay AID2417 (National Center for Advancing Translational Sciences (NCATS), 2010).

The campaign covered roughly 140,000 compounds. About 4,300 (3.1%) were called active. About 21% were inconclusive and are not listed. Many of the other results were omitted from the sample, so actives are more common in it than they were. Values without a mark were called inactive.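 Rule for the calls: active = readout at or below -70, meaning at least 70% loss of cells showing the perinucleolar compartment, a nuclear body marking cancer cells; inconclusive = readout between -30 and a set limit; inactive = the rest.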

A short description of the assay: High Content Assay for Compounds that inhibit the Assembly of the Perinucleolar Compartment.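 Note: plate controls were DMSO wells for no effect and camptothecin positive control wells for full effect.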 The note with it: PC3M PTB-GFP, PNC prevalence imaging, 16 h; at 10 µM; stronger effect = lower value. A digest of the protocol: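 PC3M cells stably expressing PTB-GFP, 750–1000 cells/well, treated 16 h at 37 °C with compound (23 nl of library stock), in duplicate. After paraformaldehyde fixation and Hoechst stain, imaged at 20x; PNC prevalence scored by image analysis.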
Consider `O=C(NC1CC1)c1ccc2c(c1)NC(=O)c1ccccc1S2`, for which the activity change (PNC), negative = inhibition was 14.7%.
Regarding `CCCCOC(=O)Cn1c(=N)n(CCN(CC)CC)c2ccccc21`, the activity change (PNC), negative = inhibition was 33.2%.
Take `C/C(CCC(=O)OC[C@H]1O[C@H](C#Cc2ccccc2)C=C[C@@H]1Oc1ccc(C)cc1)=N\OC[C@@H](O)[C@H]1O[C@@H]2OC(C)(C)O[C@@H]2[C@H]1O`: the activity change (PNC), negative = inhibition was 49%.
Regarding `CC1CN(S(=O)(=O)c2ccccc2)C(C)CN1S(=O)(=O)c1ccccc1` (stereo unspecified), the activity change (PNC), negative = inhibition was -100% (active).
As for `CC(C)CC(COCc1ccc(Cl)cc1)N1CCN(C(=O)c2ccc(C(F)(F)F)cc2)CCC1=O` (stereo unspecified), the activity change (PNC), negative = inhibition is 49.5%.
`COc1ccc(OCCNS(=O)(=O)Cc2ccccc2)cc1`: the activity change (PNC), negative = inhibition was 21.5%.
For `Cc1cc(Cl)ccc1NC(=S)N1CCC(C(N)=O)(N2CCCCC2)CC1`, the activity change (PNC), negative = inhibition was 74.5%.
Under `Cc1ccc(N=C2NC(=O)c3cccc([N+](=O)[O-])c32)cc1` stands 43.8%; under `COc1ccc(S(=O)(=O)Nc2ccc(S(=O)(=O)N3CCCCC3)cc2)cc1OC`, -88.7% (active); under `Cc1ccc(Nc2cc(C)nc3c(C)ccc([N+](=O)[O-])c23)cc1`, 23%.
For the compound `CCOC(=O)c1[nH]c2c(c1-c1ccccc1)C(=O)CC(c1ccc(Cl)cc1)C2` (stereo unspecified), the activity change (PNC), negative = inhibition was 35.7%.
Consider `COc1ccccc1CNC(=O)CN1CCC(n2cnc3cc(F)ccc32)CC1`, for which the activity change (PNC), negative = inhibition is 26.2%.
Turning to `COc1ccc2c(-c3ccccc3)cc(SCC(=O)N(C)C3CCS(=O)(=O)C3)nc2c1` (stereo unspecified), the activity change (PNC), negative = inhibition was 46.3%.
Turning to `CC(C)(C)C1CCC(=NNC(=O)c2ccc(Br)o2)CC1` (stereo unspecified), the activity change (PNC), negative = inhibition was 30.8%.
As for `O=C(NCCCn1ccnc1)Nc1ccc(Cl)cc1Cl`, the activity change (PNC), negative = inhibition was -114% (active).
Under `CN(CC(=O)Nc1ccc(S(=O)(=O)N2CCCC2)cc1)Cc1ccc(Cl)c(Cl)c1` stands 14.3%; under `COC(=O)c1cnn2c(C(F)(F)F)cc(-c3ccco3)nc12`, 48.3%; under `COc1cccc2c(O)cc(=O)n(C)c12`, 3.35%.
`Cc1ccc(C(=O)C(=S)N2CCOCC2)cc1`: the activity change (PNC), negative = inhibition is -3.45%.
Consider `CCn1c(C(C)NC(=O)c2ccc(C)cc2)n[nH]c1=S` (stereo unspecified), for which the activity change (PNC), negative = inhibition was 8.92%.
Consider `NC1=C([N+](=O)[O-])C(c2ccccc2)C2=C(CCCC2=O)O1` (stereo unspecified), for which the activity change (PNC), negative = inhibition is 6.59%.
As to `Cc1ccc(CNC(=O)COc2ccc3c(c2)CCC3)cc1`, the activity change (PNC), negative = inhibition is -5.6%.
For `CC(C)CC(CO)N1CCN(C(=O)c2ccc(Cl)cc2Cl)CCC1=O` (stereo unspecified) the value was -91.5% (active); for `CSc1cccc(NC(=O)CSc2ccccc2)c1`, 1.35%; for `O=C(O)c1ccc(/C=N/NC(=O)c2ccc(Br)cc2)cc1`, -18.4%.
Under `COc1ccc(NS(=O)(=O)c2cc(NC(=O)/C=C/c3cc(OC)c(OC)c(OC)c3)ccc2N2CCCCC2)cc1` stands -0.688%.
As for `Cc1ccn(CC(=O)N2N=C(C(F)F)CC2(O)C(F)F)n1` (stereo unspecified), the activity change (PNC), negative = inhibition is 3.67%.
With `Cc1cccc(N2C(=O)SC(SC(=Nc3ccccc3)Nc3ccccc3)C2=O)c1` (stereo unspecified), the activity change (PNC), negative = inhibition was 64.7%.
Turning to `CCOC(=O)NN1C(=O)c2ccccc2NC1c1ccccc1O` (stereo unspecified), the activity change (PNC), negative = inhibition is 19.7%.
For `COc1ccc(C(=O)COC(=O)COc2ccc(C)c(C)c2)cc1` the value was -83.5% (active); for `O=C(COC(=O)c1c2c(nc3ccccc13)CCCC2)c1ccc(Br)s1`, 17.9%.
On to `COc1ccccc1Nc1ncc(C(C)=O)c(C)n1`, for which the activity change (PNC), negative = inhibition was 9.62%.
Under `Cc1ccc(NC(=O)c2oc(=O)c3ccccc3c2-c2ccccc2)c(C)c1` stands 36.6%.
Consider `O=C(COc1ccc2oc3c(c2c1)CCCC3)Nc1ccccn1`, for which the activity change (PNC), negative = inhibition was -26.2%.
As for `Cc1ccc(C(=O)COC(=O)CCCC(=O)NC2CCCCC2)cc1[N+](=O)[O-]`, the activity change (PNC), negative = inhibition is 17%.
Under `Cc1cc(C(=O)N/N=C/c2cc([N+](=O)[O-])cc(C)c2O)n[nH]1` stands -128% (active).
For `Cc1nn(-c2ccccc2)c(C)c1/C=C/C(=O)OC(C)C(N)=O` (stereo unspecified), the activity change (PNC), negative = inhibition is 7.76%.
With `CCCCOc1ccc(C(=O)N/C(=C/C=C/c2ccccc2)C(=O)N2CCOCC2)cc1`, the activity change (PNC), negative = inhibition is -12.2%.
For `CS(=O)(=O)N(Cc1ccc(Cl)cc1)c1ccc(C(=O)NCCSCc2ccco2)cc1` the value was 22.9%.
As for `COc1ccc(C2=NOC(C(=O)NCc3ccco3)C2)cc1OC` (stereo unspecified), the activity change (PNC), negative = inhibition is -87% (active).
Turning to `Cc1[nH]c2ccccc2c1C(=O)COC(=O)c1c(-c2ccccc2)noc1C`, the activity change (PNC), negative = inhibition is -121% (active).
In the case of `CNc1nc(Nc2ccc(C)c(Cl)c2)nc(N)c1[N+](=O)[O-]`, the activity change (PNC), negative = inhibition was -113% (active).
`Cc1ccc(N2C(=O)C(NC(=O)c3c(F)cccc3F)(C(F)(F)F)C3=C2CC(C)(C)CC3=O)cc1` (stereo unspecified): the activity change (PNC), negative = inhibition is -6.53%.
Consider `COc1ccccc1N1CCN(C(=O)c2cc(-c3ccc(Br)cc3)on2)CC1`, for which the activity change (PNC), negative = inhibition is 15.5%.
For `CCCNC(=O)c1ccccc1NC(=O)CSCc1ccc(OC)cc1`, the activity change (PNC), negative = inhibition was -26.5%.
As to `CCCCC(=O)Nc1ccc(C(=O)Nc2cc(C(F)(F)F)ccc2Cl)cc1`, the activity change (PNC), negative = inhibition was 22.8%.
On to `C=CCNC(=S)NNC(=O)c1ccc(Br)o1`, for which the activity change (PNC), negative = inhibition was -23.4%.
In the case of `CC(=O)Nc1ccc(S(=O)(=O)NC(C)C(=O)OCC(=O)NC2CCCC2)cc1` (stereo unspecified), the activity change (PNC), negative = inhibition was 5.59%.
Regarding `CCOC(=O)c1cc2n(c1N)-c1ccccc1C2=O`, the activity change (PNC), negative = inhibition was 32%.
Under `Cc1noc(COc2ccccc2OCc2onc(C)c2Cl)c1Cl` stands -100% (active).
Consider `Cc1ccnc(N2CCCC(C(=O)Nc3cc(F)ccc3C)C2)n1` (stereo unspecified), for which the activity change (PNC), negative = inhibition was -22.4%.
Take `COc1cc(NC(=O)Nc2ccc(C)cc2)cc([N+](=O)[O-])c1`: the activity change (PNC), negative = inhibition is -87.1% (active).
As to `O=C1NC(=Nc2ccc(Cl)cc2)SC1Cc1cccc(Cl)c1Cl` (stereo unspecified), the activity change (PNC), negative = inhibition was 66.6%.
Turning to `c1n[nH]c(NCc2ccc3c(c2)OCO3)n1`, the activity change (PNC), negative = inhibition was -81.5% (active).
Take `Cc1nn(C)c(C(=O)NNC(=S)NC2CCCCC2)c1Cl`: the activity change (PNC), negative = inhibition is 8.24%.
Turning to `COc1ccc(C(CCNCc2ccccc2F)c2ccc(F)cc2)cc1` (stereo unspecified), the activity change (PNC), negative = inhibition was -83.9% (active).
Regarding `O=C(NCCN=C1NS(=O)(=O)c2ccccc21)c1ccc(S(=O)(=O)N2CCOCC2)cc1`, the activity change (PNC), negative = inhibition is -5.59%.
Under `COc1ccc(NC(=O)COC(=O)c2ccc(NS(=O)(=O)/C=C/c3ccccc3)cc2)cc1` stands -91.4% (active); under `COC(=O)C1C(=O)NCC1c1ccc(C)cc1` (stereo unspecified), -2.49%; under `CCO/N=C(/C)c1c(O)cc(-c2ccccc2)n(-c2ccccc2)c1=O`, 36.7%.
For `CC(C)CNC(=O)c1cc(-c2ccc(Br)cc2)on1`, the activity change (PNC), negative = inhibition was -2.59%.
Regarding `O=C(O)Cc1ccc(NC(=O)c2cccs2)cc1`, the activity change (PNC), negative = inhibition was -2.77%.
With `CCS(=O)(=O)Nc1ccc(C2=NN(S(=O)(=O)c3ccc(F)cc3)C(c3ccco3)C2)cc1` (stereo unspecified), the activity change (PNC), negative = inhibition was 13.9%.
For `O=C(NCCc1ccccc1)C1CCC(Cn2c(=O)c3ccccc3n(Cc3cccnc3)c2=O)CC1` (stereo unspecified) the value was 13.2%; for `COc1ccccc1N1CCN(C(=O)C(=O)N/N=C/c2ccccc2F)CC1`, -114% (active); for `CCC(C)(C(=O)Nc1ccccc1C)N(C(=O)CNC(C)=O)c1ccc(C)cc1` (stereo unspecified), -15.4%.
Consider `COCCn1c(=O)[nH]c(=O)c2cc(C(=O)c3cc(OC)ccc3O)cnc21`, for which the activity change (PNC), negative = inhibition is -8.95%.
`NC1=NC(=O)C(Cc2cccc(Cl)c2Cl)S1` (stereo unspecified): the activity change (PNC), negative = inhibition is -13.4%.
On to `CC1CCN(c2ccc(C(=O)Nc3nnc(C4CC4)s3)cc2[N+](=O)[O-])CC1`, for which the activity change (PNC), negative = inhibition is -87.1% (active).
For `Cc1ccc(CC(=O)Nc2ccc(OC(F)F)c(Cl)c2)cc1C` the value was 5.84%; for `CCc1ccc(-c2cc(C(=O)NN3CCN(C)CC3)c3ccccc3n2)cc1`, -5.44%; for `Cc1ccc(C2C3=C(Nc4[nH]n(-c5ccccc5)c(=O)c42)c2ccccc2C3=O)cc1` (stereo unspecified), -4.45%.
With `CN(C)S(=O)(=O)c1cc(NC(=O)CN2C(=O)NC3(CCCc4ccccc43)C2=O)ccc1Cl` (stereo unspecified), the activity change (PNC), negative = inhibition was 71.5%.
For `Cc1cc2c(c(=O)n1Cc1ccco1)C(c1ccccc1)C(C#N)=C(N)O2` (stereo unspecified) the value was -6.34%; for `CC(C)(C)c1ccc(/C=C/C(=O)Nc2ncccn2)cc1`, 15.2%; for `NC(=O)COc1ccc2c3c(c(=O)oc2c1)CCCCC3`, -10.3%.
As to `O=C(Cc1ccc(S(=O)(=O)N2CCOCC2)s1)NCCC(c1ccccc1)c1ccccc1`, the activity change (PNC), negative = inhibition is 44.4%.
With `C[C@@H](O)c1nc2ccccc2n1N`, the activity change (PNC), negative = inhibition is -14.7%.
In the case of `Nc1nc(SCC(=O)NNc2c(Cl)cc(Cl)cc2Cl)n[nH]1`, the activity change (PNC), negative = inhibition was 21.1%.
Consider `CCN(CC)S(=O)(=O)c1ccc2[nH]cc(C(=O)NCCc3ccccc3)c(=O)c2c1`, for which the activity change (PNC), negative = inhibition was -4.74%.
With `Cc1cccc(OP(=O)(Nc2c(C)n(C)n(-c3ccccc3)c2=O)Oc2cccc(C)c2)c1`, the activity change (PNC), negative = inhibition was -6.43%.
Under `COc1ccccc1NC(=O)c1ccc2nc(N3C(=O)CCC3=O)sc2c1` stands 133%; under `O=C(CN1CCN(S(=O)(=O)c2ccc(Br)cc2)CC1)Nc1ccccc1C(=O)c1ccccc1`, 41.1%.
With `COc1ccccc1N1CCN(C(=O)c2cc(-c3ccc(Cl)c(Cl)c3)on2)CC1`, the activity change (PNC), negative = inhibition was 321%.
As for `CCOC(=O)c1nc(Nc2ccc(C(=O)OC)cc2)c2ccccc2n1`, the activity change (PNC), negative = inhibition was -9.55%.
In the case of `Cc1ccc(-n2[nH]c(C)c(/C=N/NC(=O)c3cccc([N+](=O)[O-])c3)c2=O)cc1C`, the activity change (PNC), negative = inhibition was 3.84%.
In the case of `COc1cc(C(=O)Nc2cc(C(F)(F)F)ccc2N2CCOCC2)ccc1O`, the activity change (PNC), negative = inhibition is 44.6%.
For `CCOC(=O)C1=C(C)NC(=O)NC1c1ccccc1` (stereo unspecified) the value was 2.37%.
Under `O=C1/C(=C\c2cccnc2)CN(Cc2ccccc2)C/C1=C\c1cccnc1` stands -112% (active).
As for `CCn1c(Cc2ccccc2)nnc1SCC(=O)Nc1ccccc1`, the activity change (PNC), negative = inhibition is -27.9%.
As to `CC(=O)Nc1ccc(/C(C)=N/NC(=O)CN(c2ccccc2Br)S(C)(=O)=O)cc1`, the activity change (PNC), negative = inhibition was -2.45%.
